Several values for one entry are separate records, joined by “and”; a condition that tells them apart may be missing. Equal values may be shown once. Compounds without any hit were thinned out: in the full panel of roughly 79,000, 15% have a hit. Activity calls are given as the source filed them. No stated cut-off is given here; in the data, active means growth inhibition above about 70%; inactive means the rest.

A short description of assay [1]: NCI Yeast Anticancer Drug Screen. Data for the rad50 strain (AID 155).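 Further: 0% = growth of vehicle-only cultures of the same strain.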 To be noted: S. cerevisiae rad50 strain growth inhibition, stronger effect = higher value. The method in brief:
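Vehicle-treated cultures provide the reference for the growth inhibition reported for compound-exposed, repair-deficient yeast.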

Assay [2] can be described thus: NCI Yeast Anticancer Drug Screen. Data for the mec2-1 strain (AID 157). To be noted: S. cerevisiae mec2-1 strain, stronger effect = higher value. The method, boiled down:
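Each compound was tested on mec2-1 yeast, a strain altered in DNA damage repair or cell cycle control. Growth inhibition is reported relative to vehicle.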

Assay [3] is described as follows: NCI Yeast Anticancer Drug Screen. Data for the sgs1 mgt1 strain (AID 161).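 Further: 0% = growth of cultures given vehicle only.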 To be noted: S. cerevisiae sgs1 mgt1 strain, stronger effect = higher value. The method in brief: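 Inhibition of yeast growth, normalised to vehicle-treated controls, is reported for a strain bearing genetic alterations in DNA damage repair.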
Assay [4] can be described thus: NCI Yeast Anticancer Drug Screen. Data for the cln2 rad14 strain (AID 165).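 Further: 0% = growth equal to vehicle treated cultures.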 To be noted: S. cerevisiae cln2 rad14 strain, stronger effect = higher value. The method in brief:
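Test compounds were added to cln2 rad14 yeast cultures; inhibition of growth was then determined by comparison with vehicle treatment.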

A short description of assay [5]: NCI Yeast Anticancer Drug Screen. Data for the bub3 strain (AID 167). The conditions noted are these: S. cerevisiae bub3 mutant strain, stronger effect = higher value. The method, boiled down: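 Mutant yeast screening strain plus compound; vehicle-treated cultures serve as the 0% inhibition reference.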
Assay [6] in a line: NCI Yeast Anticancer Drug Screen. Data for the mlh1 rad18 strain (AID 175). The conditions noted are these: S. cerevisiae mlh1 rad18 strain growth inhibition, stronger effect = higher value. The method in brief: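 Inhibition values reflect reduced growth of mutant yeast versus vehicle-treated controls following compound exposure; the mutations affect DNA damage repair.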
Setting [7] is: at 5.0 µM (retest, dose inferred, filed as 0.5).
Setting [8] is: at 50.0 µM (retest, dose inferred, filed as 5.0).

With `CCOC(=O)C1C2OC(=O)C(C(=O)C2CN(CCCl)CCCl)C1C1CC=C(CC2=CCC(C3C4C(=O)OC(C(CN(CCCl)CCCl)C4=O)C3C(=O)OCC)CC2)CC1` (stereo unspecified), the growth inhibition in assay [1] (setting [7]) is 96% (active); in assay [1] (setting [8]), 97% (active); in assay [1] (at 50.0 µM), 53.5% (inactive); in assay [2] (setting [7]), 84% (active); in assay [2] (setting [8]), 99% (active); in assay [2] (at 50.0 µM), 57.2% (inactive). For the same compound, the growth inhibition is 68% (inactive) in assay [3] (setting [7]); 96% (active) in assay [3] (setting [8]); 57.1% (inactive) in assay [3] (at 50.0 µM); 93% (active) in assay [4] (setting [7]); 96% (active) in assay [4] (setting [8]); 54.1% (inactive) in assay [4] (at 50.0 µM). Besides, the growth inhibition in assay [5] (setting [7]) was 49% (inactive); in assay [5] (setting [8]), 97% (active); in assay [5] (at 50.0 µM), 49.5% (inactive); in assay [6] (setting [7]) it was 95% (active); in assay [6] (setting [8]) it was 98% (active); in assay [6] (at 50.0 µM), 65.3% (inactive).

In the case of `CC1CCS(=O)(=O)CC1.[Cl][Hg][Cl]`, the growth inhibition in assay [1] (setting [7]) is 98% (active); in assay [1] (setting [8]), 99% (active); in assay [1] (at 50.0 µM), 99.6% (active); in assay [2] (setting [7]), 99% (active); in assay [2] (setting [8]), 99% (active); in assay [2] (at 50.0 µM) it was 99.6% (active). Besides, the growth inhibition is 99% (active) in assay [3] (setting [7]); 99% (active) in assay [3] (setting [8]); 99.6% (active) in assay [3] (at 50.0 µM); 99% (active) in assay [4] (setting [7]); 99% (active) in assay [4] (setting [8]); 99.3% (active) in assay [4] (at 50.0 µM). Also, the growth inhibition was 99% (active) in assay [5] (setting [7]); 99% (active) in assay [5] (setting [8]); 99.5% (active) in assay [5] (at 50.0 µM); 99% (active) in assay [6] (setting [7]); 99% (active) in assay [6] (setting [8]); 99.5% (active) in assay [6] (at 50.0 µM).

For the compound `COc1cc(C2c3cc4c(cc3[C@@H](Nc3ccc(F)cc3)C3COC(=O)[C@H]23)OCO4)cc(OC)c1O` (stereo partly specified), the growth inhibition in assay [1] (setting [7]) is 96% (active); in assay [1] (setting [8]), 96% (active); in assay [1] (at 50.0 µM), 85.3% (active); in assay [2] (setting [7]), 97% (active); in assay [2] (setting [8]), 98% (active); in assay [2] (at 50.0 µM) it was 91.2% (active). The growth inhibition in assay [3] (setting [7]) is 94% (active); in assay [3] (setting [8]) it was 99% (active); in assay [3] (at 50.0 µM), 88.9% (active); in assay [4] (setting [7]), 41% (inactive); in assay [4] (setting [8]), 99% (active); in assay [4] (at 50.0 µM) it was 87.8% (active). The growth inhibition is 99% (active) in assay [5] (setting [7]); 99% (active) in assay [5] (setting [8]); 88.6% (active) in assay [5] (at 50.0 µM); 95% (active) in assay [6] (setting [7]); 95% (active) in assay [6] (setting [8]); 88.1% (active) in assay [6] (at 50.0 µM).

With `CC(C)C1=CC23CCC4C(C)(C(=O)O)CCCC4(C)C2CC1OO3` (stereo unspecified), the growth inhibition in assay [1] (setting [7]) was 37% (inactive); in assay [1] (setting [8]), 91% (active); in assay [1] (at 50.0 µM) it was 98.2% (active) and 98.8% (active); in assay [2] (setting [7]), 10% (inactive); in assay [2] (setting [8]) it was 94% (active); in assay [2] (at 50.0 µM) it was 93.1% (active) and 98.8% (active). Besides, the growth inhibition in assay [3] (setting [7]) is 17% (inactive); in assay [3] (setting [8]) it was 84% (active); in assay [3] (at 50.0 µM), 98.2% (active) and 98.9% (active); in assay [4] (setting [7]) it was 1% (inactive); in assay [4] (setting [8]) it was 78% (active); in assay [4] (at 50.0 µM), 97% (active) and 90.4% (active). Besides, the growth inhibition in assay [5] (setting [7]) is -3% (inactive); in assay [5] (setting [8]) it was 80% (active); in assay [5] (at 50.0 µM), 98% (active) and 99.5% (active); in assay [6] (setting [7]) it was 27% (inactive); in assay [6] (setting [8]), 89% (active); in assay [6] (at 50.0 µM) it was 98.5% (active) and 95.2% (active).

Take `O=P(c1ccccc1)(c1ccccc1)c1ccccc1.O=P(c1ccccc1)(c1ccccc1)c1ccccc1.S=C=[N][Sn]([N]=C=S)([N]=C=S)[c]1ccccc1`: the growth inhibition in assay [1] (setting [7]) was 58% (inactive); in assay [1] (setting [8]), 98% (active); in assay [1] (at 50.0 µM), 99.5% (active); in assay [2] (setting [7]) it was 21% (inactive); in assay [2] (setting [8]) it was 99% (active); in assay [2] (at 50.0 µM) it was 99.5% (active). Besides, the growth inhibition in assay [3] (setting [7]) was 62% (inactive); in assay [3] (setting [8]), 99% (active); in assay [3] (at 50.0 µM), 99% (active); in assay [4] (setting [7]) it was -2% (inactive); in assay [4] (setting [8]) it was 98% (active); in assay [4] (at 50.0 µM), 97.8% (active). Further, the growth inhibition in assay [5] (setting [7]) was -2% (inactive); in assay [5] (setting [8]), 99% (active); in assay [5] (at 50.0 µM), 99.2% (active); in assay [6] (setting [7]), 72% (active); in assay [6] (setting [8]) it was 99% (active); in assay [6] (at 50.0 µM), 97.7% (active).

With `Cc1ccc2ccccc2c1NC1=NCCO1`, the growth inhibition in assay [1] (setting [7]) was 24% (inactive); in assay [1] (setting [8]), 45% (inactive); in assay [1] (at 50.0 µM), -15.6% (inactive); in assay [2] (setting [7]) it was 25% (inactive); in assay [2] (setting [8]), 20% (inactive); in assay [2] (at 50.0 µM) it was -10.9% (inactive). Further, the growth inhibition in assay [3] (setting [7]) is 21% (inactive); in assay [3] (setting [8]) it was 11% (inactive); in assay [3] (at 50.0 µM), -5.65% (inactive); in assay [4] (setting [7]), 17% (inactive); in assay [4] (setting [8]), 26% (inactive); in assay [4] (at 50.0 µM), 17% (inactive). Besides, the growth inhibition in assay [5] (setting [7]) is 18% (inactive); in assay [5] (setting [8]), 6% (inactive); in assay [5] (at 50.0 µM) it was 11.8% (inactive); in assay [6] (setting [7]) it was 30% (inactive); in assay [6] (setting [8]), 17% (inactive); in assay [6] (at 50.0 µM), -10.1% (inactive).

As for `c1ccc2c(c1)CCc1c-2[nH]c2ccccc12`, the growth inhibition in assay [1] (setting [7]) is -67% (inactive); in assay [1] (setting [8]), 79% (active); in assay [1] (at 50.0 µM), 72.2% (active); in assay [2] (setting [7]), -8% (inactive); in assay [2] (setting [8]), 77% (active); in assay [2] (at 50.0 µM), 36.4% (inactive). The growth inhibition is -9% (inactive) in assay [3] (setting [7]); 90% (active) in assay [3] (setting [8]); 71.7% (active) in assay [3] (at 50.0 µM); -60% (inactive) in assay [4] (setting [7]); 65% (inactive) in assay [4] (setting [8]); 51.8% (inactive) in assay [4] (at 50.0 µM). In addition, the growth inhibition is -48% (inactive) in assay [5] (setting [7]); 87% (active) in assay [5] (setting [8]); 89.8% (active) in assay [5] (at 50.0 µM); -43% (inactive) in assay [6] (setting [7]); 83% (active) in assay [6] (setting [8]); 83.2% (active) in assay [6] (at 50.0 µM).

These data come from PubChem BioAssay (NCI).
